Assay results reported in PubChem BioAssay AID1159580 (chemical genetic matrix, 2015).
The whole screen tested about 5,500 compounds, of which about 2,000 (36%) were called active. Not shown: some 18% with an inconclusive outcome. Rule as the data show it: active = normalized growth mostly below about 0.91 (no sharp cut-off); inconclusive = no clear call, values can overlap the other calls; inactive = mostly above about 0.92. Some of the results follow.

Experiment: chemical genetic growth profiling, strain panel (AID 1159580);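 also: tested at 20 µM; growth read once vehicle control cultures reached saturation at 30 °C; 1 = growth at the plate median or of vehicle wells; lower values mean less growth of the strain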
Conditions: growth OD

Measured: normalized growth

C[C@H]1O[C@@H](O[C@H]2[C@@H](O)C[C@H](O[C@H]3[C@@H](O)C[C@H](O[C@H]4CC[C@]5(C)C6C[C@@H](O)[C@]7(C)[C@@H](C8=CC(=O)OC8)CC[C@]7(O)C6CC[C@@H]5C4)O[C@@H]3C)O[C@@H]2C)C[C@H](O)[C@@H]1O (some centres undefined)
inactive: S. cerevisiae deletion strains, locus YJR043C, strain POL32, active compounds read low 1.01 | S. cerevisiae deletion strains, locus YJR066W, strain TOR1, active compounds read low 0.966 | S. cerevisiae deletion strains, locus YKL009W, strain mrt4, active compounds read low 0.969 | S. cerevisiae deletion strains, locus YKL068W, active compounds read low 0.986 | S. cerevisiae deletion strains, locus YKL085W, strain MDH1 (second series), active compounds read low 0.991 | S. cerevisiae deletion strains, locus YKL085W, strain MDH1, active compounds read low 0.991 | S. cerevisiae deletion strains, locus YKL160W, strain elf1, active compounds read low 0.93 | S. cerevisiae deletion strains, locus YKR001C, strain vps1, active compounds read low 0.971 | S. cerevisiae deletion strains, locus YKR026C, strain gcn3, active compounds read low 1 | S. cerevisiae deletion strains, locus YKR091W, strain srl3, active compounds read low 0.984 | S. cerevisiae deletion strains, locus YLL001W, strain dnm1, active compounds read low 0.921 | S. cerevisiae deletion strains, locus YLL026W, active compounds read low 0.999 | S. cerevisiae deletion strains, locus YLL041C, strain sdh2, active compounds read low 1 | S. cerevisiae deletion strains, locus YLR027C, strain aat2, active compounds read low 1.03 | S. cerevisiae deletion strains, locus YLR039C, strain RIC1, active compounds read low 0.973 | S. cerevisiae deletion strains, locus YLR058C, strain SHM2, active compounds read low 1 | S. cerevisiae deletion strains, locus YLR102C, strain apc9, active compounds read low 0.977 | S. cerevisiae deletion strains, locus YLR113W, strain HOG1, active compounds read low 1.09 | S. cerevisiae deletion strains, locus YLR221C, strain rsa3, active compounds read low 1.01 | S. cerevisiae deletion strains, locus YLR258W, strain gsy2, active compounds read low 1.01 | S. cerevisiae deletion strains, locus YLR262C, strain YPT6 (second series), active compounds read low 0.956 | S. cerevisiae deletion strains, locus YLR262C, strain YPT6, active compounds read low 0.984 | S. cerevisiae deletion strains, locus YLR268W, strain sec22, active compounds read low 0.959 | S. cerevisiae deletion strains, locus YLR320W, strain mms22, active compounds read low 0.969 | S. cerevisiae deletion strains, locus YLR330W, strain CHS5, active compounds read low 0.983 | S. cerevisiae deletion strains, locus YLR342W, strain FKS1 (second series), active compounds read low 1.02 | S. cerevisiae deletion strains, locus YLR342W, strain FKS1, active compounds read low 0.983 | S. cerevisiae deletion strains, locus YLR357W, strain rsc2, active compounds read low 0.999 | S. cerevisiae deletion strains, locus YLR370C, strain arc18, active compounds read low 0.994 | S. cerevisiae deletion strains, locus YLR371W, strain rom2, active compounds read low 0.997 | S. cerevisiae deletion strains, locus YLR384C, strain iki3, active compounds read low 1 | S. cerevisiae deletion strains, locus YLR418C, strain cdc73, active compounds read low 1.01 | S. cerevisiae deletion strains, locus YML016C, strain PPZ1, active compounds read low 0.998 | S. cerevisiae deletion strains, locus YML032C, strain rad52, active compounds read low 0.988 | S. cerevisiae deletion strains, locus YML120C, strain ndi1, active compounds read low 0.946 | S. cerevisiae deletion strains, locus YML124C, strain tub3, active compounds read low 0.992 | S. cerevisiae deletion strains, locus YMR058W, strain fet3, active compounds read low 0.984 | S. cerevisiae deletion strains, locus YMR078C, strain ctf18, active compounds read low 0.981 | S. cerevisiae deletion strains, locus YMR125W, strain sto1, active compounds read low 0.925 | S. cerevisiae deletion strains, locus YMR129W, active compounds read low 0.996 | S. cerevisiae deletion strains, locus YMR205C, strain PFK2, active compounds read low 0.942 | S. cerevisiae deletion strains, locus YMR223W, strain ubp8, active compounds read low 0.993 | S. cerevisiae deletion strains, locus YMR231W, strain pep5, active compounds read low 0.998 | S. cerevisiae deletion strains, locus YMR307W, strain GAS1, active compounds read low 1.09 | S. cerevisiae deletion strains, locus YNL067W, strain RPL9B, active compounds read low 1.03 | S. cerevisiae deletion strains, locus YNL071W, strain lat1, active compounds read low 1 | S. cerevisiae deletion strains, locus YNL128W, strain TEP1, active compounds read low 0.977 | S. cerevisiae deletion strains, locus YNL183C, strain NPR1, active compounds read low 0.985 | S. cerevisiae deletion strains, locus YNL209W, strain ssb2, active compounds read low 0.995 | S. cerevisiae deletion strains, locus YNL233W, strain BNI4, active compounds read low 1.01 | S. cerevisiae deletion strains, locus YNL248C, strain rpa49, active compounds read low 0.973 | S. cerevisiae deletion strains, locus YNL250W, strain rad50, active compounds read low 0.974 | S. cerevisiae deletion strains, locus YNL271C, strain bni1, active compounds read low 0.996 | S. cerevisiae deletion strains, locus YNL298W, strain CLA4, active compounds read low 0.986 | S. cerevisiae deletion strains, locus YNL307C, strain MCK1, active compounds read low 0.988 | S. cerevisiae deletion strains, locus YNL322C, strain KRE1 (second series), active compounds read low 0.995 | S. cerevisiae deletion strains, locus YNL322C, strain KRE1, active compounds read low 0.996 | S. cerevisiae deletion strains, locus YNR049C, strain mso1, active compounds read low 0.986 | S. cerevisiae deletion strains, locus YNR052C, strain pop2, active compounds read low 0.993 | S. cerevisiae deletion strains, locus YOL006C, strain TOP1, active compounds read low 0.959 | S. cerevisiae deletion strains, locus YOL012C, strain htz1 0.951 | S. cerevisiae deletion strains, locus YOL147C, strain pex11, active compounds read low 0.99 | S. cerevisiae deletion strains, locus YOR001W, strain rrp6, active compounds read low 1.06 | S. cerevisiae deletion strains, locus YOR061W, strain CKA2, active compounds read low 0.984 | S. cerevisiae deletion strains, locus YOR069W, strain VPS5, active compounds read low 0.992 | S. cerevisiae deletion strains, locus YOR070C, strain gyp1, active compounds read low 0.999 | S. cerevisiae deletion strains, locus YOR080W, strain dia2, active compounds read low 0.985 | S. cerevisiae deletion strains, locus YOR083W, strain WHI5, active compounds read low 0.945 | S. cerevisiae deletion strains, locus YOR106W, strain vam3, active compounds read low 0.947 | S. cerevisiae deletion strains, locus YOR136W, strain idh2, active compounds read low 0.974 | S. cerevisiae deletion strains, locus YOR144C, strain elg1, active compounds read low 0.988 | S. cerevisiae deletion strains, locus YOR184W, strain ser1, active compounds read low 0.979 | S. cerevisiae deletion strains, locus YOR231W, strain MKK1, active compounds read low 1.04 | S. cerevisiae deletion strains, locus YOR265W, strain rbl2, active compounds read low 0.993 | S. cerevisiae deletion strains, locus YOR270C, strain vph1, active compounds read low 0.92 | S. cerevisiae deletion strains, locus YOR290C, strain snf2, active compounds read low 0.973 | S. cerevisiae deletion strains, locus YOR316C, strain cot1, active compounds read low 0.983 | S. cerevisiae deletion strains, locus YPL051W, strain arl3, active compounds read low 1 | S. cerevisiae deletion strains, locus YPL078C, strain atp4, active compounds read low 0.932 | S. cerevisiae deletion strains, locus YPL106C, strain sse1, active compounds read low 1 | S. cerevisiae deletion strains, locus YPL240C, strain hsp82, active compounds read low 0.99 | S. cerevisiae deletion strains, locus YPL241C, strain CIN2, active compounds read low 0.998 | S. cerevisiae deletion strains, locus YPL256C, strain CLN2, active compounds read low 1.04 | S. cerevisiae deletion strains, locus YPR119W, strain clb2, active compounds read low 1 | S. cerevisiae deletion strains, locus YPR141C, strain kar3, active compounds read low 0.984 | S. cerevisiae deletion strains, locus YPR163C, strain tif3, active compounds read low 0.977 | S. cerevisiae deletion strains, locus YPR167C, strain met16, active compounds read low 0.977 | S. cerevisiae deletion strains, strain wtn01, active compounds read low 0.997 | S. cerevisiae strains, strain wild type, active compounds read low 1
